Results as given in the supplement of paper PMC11732987, “Enantioselective OTUD7B fragment discovery through chemoproteomics screening and high-throughput optimisation” (Communications Chemistry, 2025).
Values without a mark were called inactive.

Tests used:
Assay in all cases: log2 ratio of Biotin-Ahx-Ub-VS probe labelling (fragment/DMSO); higher = less target engagement (more negative = stronger competition), active = hit call of the paper (q ≤ 0.05, log2 ratio ≤ -1)
Settings in all cases: compound concentration: 200 uM; treatment time: 3 h
[1] = molecular target: T1, OTUD6B (UniProt Q8N6M0)
T1 sequence (whole entry): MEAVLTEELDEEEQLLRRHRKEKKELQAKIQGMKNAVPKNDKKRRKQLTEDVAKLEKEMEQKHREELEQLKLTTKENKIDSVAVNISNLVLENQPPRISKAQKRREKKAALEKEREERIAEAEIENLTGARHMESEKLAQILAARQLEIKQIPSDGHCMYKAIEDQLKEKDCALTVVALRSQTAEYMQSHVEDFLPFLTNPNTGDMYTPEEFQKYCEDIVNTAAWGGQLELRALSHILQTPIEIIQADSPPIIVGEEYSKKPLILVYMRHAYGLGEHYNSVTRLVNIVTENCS
Method in brief: (§1)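 HEK293T lysate, 495 µg per sample in Tris/CHAPS/IGEPAL buffer with protease inhibitors, was treated in triplicate with fragment at 200 µM or vehicle for 3 h and then with Biotin-Ahx-Ub-VS at 0.5 µM final for 1 h. Labelled DUBs were NeutrAvidin-enriched, digested with LysC and trypsin, and run by diaPASEF LC-MS/MS. Spectronaut label-free quantities were global-median-normalised, and values are average log2 fragment/vehicle ratios by unpaired t-test on proteins with ≥2 unique peptides.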

[2] = molecular target: T2, OTUD7B (UniProt Q6GQQ9)
T2 sequence (whole entry): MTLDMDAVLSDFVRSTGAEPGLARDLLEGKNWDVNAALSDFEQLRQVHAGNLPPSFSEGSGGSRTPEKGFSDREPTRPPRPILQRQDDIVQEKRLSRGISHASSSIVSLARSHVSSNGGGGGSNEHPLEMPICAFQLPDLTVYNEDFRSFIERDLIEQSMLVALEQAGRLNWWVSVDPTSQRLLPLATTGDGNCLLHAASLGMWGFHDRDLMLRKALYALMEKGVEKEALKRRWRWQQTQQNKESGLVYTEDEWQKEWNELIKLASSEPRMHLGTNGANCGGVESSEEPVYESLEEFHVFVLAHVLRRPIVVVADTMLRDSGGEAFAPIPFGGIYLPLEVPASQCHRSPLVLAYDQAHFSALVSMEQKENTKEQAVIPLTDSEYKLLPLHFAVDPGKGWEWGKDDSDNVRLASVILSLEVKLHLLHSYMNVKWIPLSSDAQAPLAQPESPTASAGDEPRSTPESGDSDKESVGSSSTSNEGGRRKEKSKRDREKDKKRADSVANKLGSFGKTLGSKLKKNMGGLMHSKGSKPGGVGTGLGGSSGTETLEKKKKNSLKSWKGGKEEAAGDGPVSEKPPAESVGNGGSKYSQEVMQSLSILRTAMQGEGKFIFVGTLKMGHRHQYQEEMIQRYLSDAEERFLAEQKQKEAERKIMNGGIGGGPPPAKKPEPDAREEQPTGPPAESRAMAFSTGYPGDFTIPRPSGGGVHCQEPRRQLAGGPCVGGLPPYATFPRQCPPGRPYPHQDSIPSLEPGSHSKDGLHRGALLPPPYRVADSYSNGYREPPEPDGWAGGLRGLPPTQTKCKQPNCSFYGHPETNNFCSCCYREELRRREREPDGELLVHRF
Method in brief: as §1

[3] = molecular target: PRPF8 (UniProt Q6P2Q9)
Method in brief: as §1

[4] = molecular target: T3, PSMD7 (UniProt P51665)
T3 sequence (whole entry): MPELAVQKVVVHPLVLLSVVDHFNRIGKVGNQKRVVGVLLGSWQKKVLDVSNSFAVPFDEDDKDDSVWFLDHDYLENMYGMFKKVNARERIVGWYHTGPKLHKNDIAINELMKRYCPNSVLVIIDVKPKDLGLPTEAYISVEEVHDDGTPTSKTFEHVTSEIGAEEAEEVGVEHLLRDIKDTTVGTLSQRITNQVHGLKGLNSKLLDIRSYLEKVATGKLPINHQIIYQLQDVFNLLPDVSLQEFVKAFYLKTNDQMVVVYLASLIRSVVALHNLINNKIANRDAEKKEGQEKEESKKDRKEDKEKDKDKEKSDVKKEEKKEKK
Method in brief: as §1

[5] = molecular target: UCHL1 (UniProt P09936)
Sequence of UCHL1 (P09936 whole entry, looked up): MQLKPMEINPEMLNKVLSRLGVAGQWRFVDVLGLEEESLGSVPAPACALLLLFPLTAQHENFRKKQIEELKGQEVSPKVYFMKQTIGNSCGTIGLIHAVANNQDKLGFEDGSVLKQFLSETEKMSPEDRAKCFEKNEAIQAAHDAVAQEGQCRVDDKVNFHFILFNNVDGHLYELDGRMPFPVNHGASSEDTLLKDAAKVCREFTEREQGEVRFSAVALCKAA
Method in brief: as §1

[6] = molecular target: T4, UCHL3 (UniProt P15374)
T4 sequence (whole entry): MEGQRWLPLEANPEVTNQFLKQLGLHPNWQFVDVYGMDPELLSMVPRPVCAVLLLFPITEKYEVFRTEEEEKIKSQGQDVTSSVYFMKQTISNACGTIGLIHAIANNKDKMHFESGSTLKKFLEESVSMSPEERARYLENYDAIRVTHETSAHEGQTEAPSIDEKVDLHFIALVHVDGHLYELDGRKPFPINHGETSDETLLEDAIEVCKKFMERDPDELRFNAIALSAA
Method in brief: as §1

[7] = molecular target: T5, UCHL5 (UniProt Q9Y5K5)
T5 sequence (whole entry): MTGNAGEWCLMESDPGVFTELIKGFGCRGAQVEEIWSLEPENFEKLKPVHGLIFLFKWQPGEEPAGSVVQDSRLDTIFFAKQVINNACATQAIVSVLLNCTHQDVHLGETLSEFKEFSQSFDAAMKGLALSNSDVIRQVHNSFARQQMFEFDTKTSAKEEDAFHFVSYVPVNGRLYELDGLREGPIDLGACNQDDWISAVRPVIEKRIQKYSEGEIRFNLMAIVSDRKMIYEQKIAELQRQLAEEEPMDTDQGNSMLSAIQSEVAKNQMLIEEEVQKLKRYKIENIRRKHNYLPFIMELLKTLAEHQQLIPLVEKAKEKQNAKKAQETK
Method in brief: as §1

[8] = molecular target: USP10 (UniProt Q14694)
Sequence of USP10 (Q14694 whole entry): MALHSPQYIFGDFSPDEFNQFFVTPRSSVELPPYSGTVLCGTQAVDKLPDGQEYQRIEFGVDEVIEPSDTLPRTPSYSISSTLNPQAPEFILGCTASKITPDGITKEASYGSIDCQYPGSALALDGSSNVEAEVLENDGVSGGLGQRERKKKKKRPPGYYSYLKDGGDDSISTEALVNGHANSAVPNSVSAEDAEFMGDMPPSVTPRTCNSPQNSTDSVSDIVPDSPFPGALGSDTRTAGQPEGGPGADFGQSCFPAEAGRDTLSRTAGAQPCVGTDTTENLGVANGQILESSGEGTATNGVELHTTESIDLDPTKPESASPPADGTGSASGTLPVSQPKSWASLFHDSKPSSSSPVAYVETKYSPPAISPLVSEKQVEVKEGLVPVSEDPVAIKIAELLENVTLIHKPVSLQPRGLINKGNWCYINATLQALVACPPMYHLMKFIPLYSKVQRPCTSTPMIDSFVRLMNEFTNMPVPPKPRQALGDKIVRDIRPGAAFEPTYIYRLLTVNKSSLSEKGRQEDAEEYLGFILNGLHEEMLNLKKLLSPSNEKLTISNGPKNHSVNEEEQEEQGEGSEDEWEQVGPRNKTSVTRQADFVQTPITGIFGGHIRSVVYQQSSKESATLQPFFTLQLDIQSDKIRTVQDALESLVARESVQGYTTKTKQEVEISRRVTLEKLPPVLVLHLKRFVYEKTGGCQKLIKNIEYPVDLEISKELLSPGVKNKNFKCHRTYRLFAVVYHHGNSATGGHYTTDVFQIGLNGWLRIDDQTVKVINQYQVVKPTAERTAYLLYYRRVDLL
Method in brief: as §1

[9] = molecular target: T6, USP15 (UniProt Q9Y4E8)
T6 sequence (whole entry): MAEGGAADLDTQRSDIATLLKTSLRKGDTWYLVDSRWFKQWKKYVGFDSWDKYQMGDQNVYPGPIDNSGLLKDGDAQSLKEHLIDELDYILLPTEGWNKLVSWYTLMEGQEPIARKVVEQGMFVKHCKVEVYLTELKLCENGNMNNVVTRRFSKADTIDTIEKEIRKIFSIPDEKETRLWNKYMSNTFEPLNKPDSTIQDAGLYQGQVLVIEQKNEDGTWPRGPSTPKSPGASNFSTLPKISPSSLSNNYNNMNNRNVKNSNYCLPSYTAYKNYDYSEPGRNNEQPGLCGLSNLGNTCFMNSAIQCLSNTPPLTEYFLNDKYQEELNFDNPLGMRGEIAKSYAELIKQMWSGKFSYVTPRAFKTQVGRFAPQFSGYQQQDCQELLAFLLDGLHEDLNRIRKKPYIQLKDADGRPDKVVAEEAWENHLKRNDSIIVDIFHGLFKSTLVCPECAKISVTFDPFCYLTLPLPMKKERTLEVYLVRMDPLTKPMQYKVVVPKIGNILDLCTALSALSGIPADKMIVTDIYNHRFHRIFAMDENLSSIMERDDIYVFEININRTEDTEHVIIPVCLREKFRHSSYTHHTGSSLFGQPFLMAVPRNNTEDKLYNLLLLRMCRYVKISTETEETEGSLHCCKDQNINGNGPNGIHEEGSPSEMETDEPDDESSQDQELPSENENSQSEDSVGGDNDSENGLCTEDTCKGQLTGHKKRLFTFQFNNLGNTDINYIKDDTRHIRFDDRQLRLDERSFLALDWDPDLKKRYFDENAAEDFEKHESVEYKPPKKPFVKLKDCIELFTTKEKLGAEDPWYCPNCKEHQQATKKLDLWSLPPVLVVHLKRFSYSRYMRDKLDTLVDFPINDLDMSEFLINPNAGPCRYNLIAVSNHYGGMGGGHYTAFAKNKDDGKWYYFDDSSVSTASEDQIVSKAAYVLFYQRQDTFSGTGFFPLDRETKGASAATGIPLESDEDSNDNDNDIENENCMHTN
Method in brief: as §1

[10] = molecular target: USP16 (UniProt Q9Y5T5)
Sequence of USP16 (Q9Y5T5 whole entry, looked up): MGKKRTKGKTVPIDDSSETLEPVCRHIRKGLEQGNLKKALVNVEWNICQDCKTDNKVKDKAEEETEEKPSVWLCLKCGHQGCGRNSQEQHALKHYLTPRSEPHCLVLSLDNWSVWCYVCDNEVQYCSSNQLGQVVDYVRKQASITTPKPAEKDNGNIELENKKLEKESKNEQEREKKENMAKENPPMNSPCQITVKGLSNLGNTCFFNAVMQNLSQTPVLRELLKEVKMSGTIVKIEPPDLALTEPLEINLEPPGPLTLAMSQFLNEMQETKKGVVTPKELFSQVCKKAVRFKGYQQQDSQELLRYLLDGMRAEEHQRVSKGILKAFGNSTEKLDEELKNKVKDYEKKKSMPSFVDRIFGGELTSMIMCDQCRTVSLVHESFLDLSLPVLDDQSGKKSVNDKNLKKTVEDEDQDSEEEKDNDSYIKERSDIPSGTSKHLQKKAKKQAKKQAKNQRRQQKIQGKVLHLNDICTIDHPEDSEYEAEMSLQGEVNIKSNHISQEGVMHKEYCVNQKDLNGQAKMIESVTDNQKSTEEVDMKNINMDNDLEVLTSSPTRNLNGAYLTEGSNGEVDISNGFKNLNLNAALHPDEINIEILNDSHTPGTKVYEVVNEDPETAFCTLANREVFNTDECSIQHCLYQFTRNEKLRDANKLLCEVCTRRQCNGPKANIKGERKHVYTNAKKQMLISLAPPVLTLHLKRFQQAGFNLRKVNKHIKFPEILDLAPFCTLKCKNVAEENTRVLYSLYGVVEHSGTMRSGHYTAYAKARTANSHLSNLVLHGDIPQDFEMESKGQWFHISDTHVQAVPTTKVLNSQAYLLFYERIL
Method in brief: as §1

SMILES	log2 ratio of Biotin-Ahx-Ub-VS probe labelling [1]	log2 ratio of Biotin-Ahx-Ub-VS probe labelling [2]	log2 ratio of Biotin-Ahx-Ub-VS probe labelling [3]	log2 ratio of Biotin-Ahx-Ub-VS probe labelling [4]	log2 ratio of Biotin-Ahx-Ub-VS probe labelling [5]	log2 ratio of Biotin-Ahx-Ub-VS probe labelling [6]	log2 ratio of Biotin-Ahx-Ub-VS probe labelling [7]	log2 ratio of Biotin-Ahx-Ub-VS probe labelling [8]	log2 ratio of Biotin-Ahx-Ub-VS probe labelling [9]	log2 ratio of Biotin-Ahx-Ub-VS probe labelling [10]
Cc1ccc(C(=O)NCCNC(=O)CCl)cc1	-0.182	-0.711	-0.064	-0.134	-1.75 (active)	0.104	-0.144	-0.111	-0.0554	-0.0901
O=C(O)C1Cc2ccccc2CN1C(=O)CCl (stereo not given)	-0.439	-0.732	-0.175	-0.239	-1.8 (active)	-0.19	-0.324	-0.112	-0.35	0.23
Cl.Cn1nccc1C(NC(=O)CCl)c1ccccc1 (stereo not given)	-0.147	-0.872	0.0203	-0.597	-1.03 (active)	0.209	-0.353	-0.0201	-0.218	-0.0928
Cc1cc(C2CCCN2C(=O)CCl)nn1C.Cl (stereo not given)	-0.252	-0.142	0.0171	-0.218	-1.54 (active)	0.3	-0.218	-0.132	-0.246	-0.631
CC(C)n1nccc1NC(=O)CCl	-0.189	-2.07 (active)	-0.0737	-0.278	-1.45 (active)	0.181	-0.327	0.0851	-0.314	-0.153
COc1ccc(-c2csc(NC(=O)CCl)n2)cc1	-0.417	-0.639	0.0611	-0.221	-1.27 (active)	-0.274	-3.29 (active)	-0.17	-0.394	-0.287
O=C(CCl)Nc1cc(Cl)ccc1C(=O)O	0.133	-0.0733	-0.2	-0.0699	-1.38 (active)	0.231	-0.0926	-0.101	-0.15	-0.669
CCN(C(=O)CCl)C1CCS(=O)(=O)C1 (stereo not given)	-0.144	-0.284	-0.167	-0.00588	-1.26 (active)	0.365	-0.0522	-0.169	-0.218	-0.707
CC1Cc2ccccc2N1C(=O)CCl (stereo not given)	-0.391	-0.238	-0.117	-0.328	-1.4 (active)	0.164	-0.572	-0.242	-0.382	0.0877
CNC(=O)C1(NC(=O)CCl)CCCCC1	-0.206	-0.687	-0.213	-0.128	-1.81 (active)	0.248	-0.358	-0.0869	0.0503	0.154
O=C(CCl)NCc1cccc(F)c1	-0.0396	-0.597	-0.208	-0.138	-1.24 (active)	0.227	-0.0221	-0.156	-0.273	-0.133
O=C(CCl)NCCC1COCCO1 (stereo not given)	-0.0161	-0.0714	-0.0389	-0.237	-1.39 (active)	0.227	-0.221	-0.143	0.0547	-0.519
O=C(CCl)N1CCC2(CCC(O)CC2)CC1	-0.306	-0.236	-0.102	-0.109	-1.76 (active)	0.404	-0.157	-0.17	-0.243	0.0341
O=C(CCl)NCCC1=CCCCC1	-0.254	-0.269	0.145	0.0106	-1.6 (active)	0.284	-0.111	-0.0126	-0.103	-0.0314
